Results as given in the supplement of paper PMC6555819.

These sequences were tested on VDR:RXRa (NR concentration 270 nM, RXRa partner concentration 90 nM) (assay: PBM binding z-score (relative to random genomic background probes); higher = stronger binding; sequences stand for … in GC…GCGATTGACAGCGTAGAATGAAGG).
Method: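 Protein-binding microarray (Agilent 4x180K custom design, double-stranded 60-nt probes: 5' GC cap, 34-nt variable region, 24-nt constant primer region; full probe sequence given). Purified or IVT nuclear receptor:RXRα heterodimers (3:1 NR:RXRα, mostly 270:90 nM) or homodimers were incubated for 1 h in PBS with 2% milk and no ligand, then detected with Alexa488 antibodies. Fluorescence from o1-orientation probes (~5 replicates averaged) was converted to z-scores against 500 random hg19 background probes. Variable regions are seed direct-repeat (DR0–DR5) sites, all their single-nucleotide variants and half-site ablations.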

Sequence | PBM binding z-score
ATAACGAGGGCAATGAGTTGATAGCACGGGTGGC | 4.89
ACTAGCAGGCCAAGGGTCACTCGAGATTAGTCCG | 2.56
CTACCAAGGTGAACAAGGTGGTTGATTACTATTC | 1.84
TCAGACAGGTGAAGGTAACTCAGGTACGCAGTCG | 0.943
CGAACGAGGGCATGAGTTGATATCAAATGCCGAT | 1.44
ATATGTAGGTTAGTTGGGGTCATTCAGACTAGGC | 6.27
CCGCGGAGGACAACAGGAGGTCAGAGCTGCCAGA | 1.8
CCTCGGAGGACAGAAGGTTAGAGCTGTCCGCTTT | -0.275
TCTCGGAAGACACGAAAGGTCAGAGCTCGACATC | 2.55
GATACAGGGTCAGCTAGAGGCCTGAGTATGGAAA | 2.2
GCTCGAAGGACAAGGTCAGAGCTTTGTCCGTAGA | 1.31
CGAACTAGGTCATTGACATGACAGTGAATAGTAA | 2.16
CTACCAAGGTGAAGAAGGTCGTTGATTACTATTC | 4.25
CGTACTAGGTCATCCAGGACAGTGAATACATTGA | 4.32
TAGCCTAGGTCATGGGCCATTATACCACGCGAAC | 2.27
ACAGACAGGTGATGAAGGTAAGTCAGGCTATCAT | -0.133
ATCGAAAGGTCGAGGTGAGTATCGAGAAAGGGAA | 2.57
TCTTGTAGATCAATAGGGGTTAAGAAAGTGCGCT | 2.64
ACTATTAGTTGACGTAGGGCAACCGATACGACGC | 0.19
TCATATAGGTAAATGCTAGGTGCAAGTCCGATCT | 0.809

Sequence | PBM binding z-score
AGAATGAGGTTACCAAAGATCCGGGAAACGCTTG | 1.16
ATCTCTAGGGAACAAGTTCAGTGAAAGAGAGGAC | 1.48
GGAACGACGGCAAAGTTGATAGCATCTGTCGACG | -0.538
CGAACTAGGTCAGGACAGGACAGTGAAGGATGAT | 0.943
GCATATAGGTAATACAAGGTTAAAGTCCGATTGT | 1.6
ATCTCCAGGTAACAAGTTCAGTGAAAGAGAGGAC | 2.42
CCTTACGGGTCACGAGGTTATAGCTCGACGAGCG | 5.07
ATCTCTAGGTAACAAGTTCAGCGAAAGAGAGGAC | 2.45
CTAACTAGGTCAGAACAGGACAGTGAAGGATGAT | 0.705
ATCTCTAGGTAAAGATAGTTCCGTGAATGCAAAT | -0.0941
ATCCCTAGGTAAGACTCAGTTCAGTGAAGAACGC | 1.05
AGAACGAGGGCACGCTGAATTGATAGCAGAGTAG | 0.557
TCTTGTTGATCAATAGAGGTTAAGAAAGTGCGCT | 1.69
AGAACGATGGCAATGAGTTGATAGCACGGGTGGC | 0.528
CAAACTAGGTCGAGAGGTCAAAGTCCGCTTCCCG | 5.01
CATCCAGGGTCAGCTAGGCCAGAGTAGGGACGGC | 3.97
TCATGTAGGTAAACAGGTGAAAGTCCGTAAGTTA | 0.613
AGTTACGGGTCAACGAGGTTATAGCACGCGTATA | 7.65
CCTACTGGGCCAAAGGTCATCGATTCCAATGCTC | 4.53
TAGCCTAGGTCATTGGGCCAGTGTAGTACGCATC | 2.12
